# Tests used:
# Experiment in all cases: SPOT peptide array binding signal intensity (averaged, normalized) (arbitrary units (background-subtracted, floor 0; scale differs between SH3 domains)); higher = stronger binding of the SH3 domain to the peptide
# CaNbp2 = molecular target: CaNbp2
# Summary of the method: (§1)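 SH3 domains from four yeast species were expressed as GST fusions in E. coli BL21(DE3) and purified on glutathione Sepharose. Each was incubated at 10 μg/ml overnight at 4°C in TBS-based blocking buffer on cellulose membranes bearing synthetic 15-mer peptides, in which serines replaced cysteines. Bound protein was detected with anti-GST antibody, an HRP anti-mouse secondary and luminol, then imaged and quantified with Genespotter. The binding signal is the normalized, background-subtracted spot intensity averaged over replicates, in arbitrary units that are not the same from one domain to another.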
# CaRvs167 = molecular target: CaRvs167
# Summary of the method: as §1
# CaRvs167-3 = molecular target: CaRvs167-3
# Summary of the method: as §1
# CaSho1 = molecular target: CaSho1
# Summary of the method: as §1
# CaSla1-D1-D2 = molecular target: CaSla1-D1-D2
# Summary of the method: as §1
# CaSla1-D3 = molecular target: CaSla1-D3
# Summary of the method: as §1
# ScAbp1 = molecular target: ScAbp1
# Summary of the method: as §1
# ScBbc1 = molecular target: ScBbc1
# Summary of the method: as §1
# ScBem1-D1 = molecular target: ScBem1-D1
# Summary of the method: as §1
# ScBzz1-D1 = molecular target: ScBzz1-D1
# Summary of the method: as §1
# ScBzz1-D2 = molecular target: ScBzz1-D2
# Summary of the method: as §1
# ScCyk3 = molecular target: ScCyk3
# Summary of the method: as §1
# ScFus1 = molecular target: ScFus1
# Summary of the method: as §1
# ScHof1 = molecular target: ScHof1
# Summary of the method: as §1
# ScHse1 = molecular target: ScHse1
# Summary of the method: as §1
# ScLsb1 = molecular target: ScLsb1
# Summary of the method: as §1
# ScLsb2 = molecular target: ScLsb2
# Summary of the method: as §1
# ScLsb3 = molecular target: ScLsb3
# Summary of the method: as §1
# ScLsb4 = molecular target: ScLsb4
# Summary of the method: as §1
# ScMyo3 = molecular target: ScMyo3
# Summary of the method: as §1
# ScMyo5 = molecular target: ScMyo5
# Summary of the method: as §1
# ScNbp2 = molecular target: ScNbp2
# Summary of the method: as §1
# ScPex13 = molecular target: ScPex13
# Summary of the method: as §1
# ScRvs167 = molecular target: ScRvs167
# Summary of the method: as §1
# ScSho1 = molecular target: ScSho1
# Summary of the method: as §1
# ScSla1-D1-D2 = molecular target: ScSla1-D1-D2
# Summary of the method: as §1
# ScSla1-D3 = molecular target: ScSla1-D3
# Summary of the method: as §1
# SpAbp1-D1 = molecular target: SpAbp1-D1
# Summary of the method: as §1
# SpBbc1 = molecular target: SpBbc1
# Summary of the method: as §1
# SpBzz1-D1 = molecular target: SpBzz1-D1
# Summary of the method: as §1
# SpBzz1-D2 = molecular target: SpBzz1-D2
# Summary of the method: as §1
# SpCyk3 = molecular target: SpCyk3
# Summary of the method: as §1
# SpHof1 = molecular target: SpHof1
# Summary of the method: as §1
# SpHof1-2 = molecular target: SpHof1-2
# Summary of the method: as §1
# SpHof1-3 = molecular target: SpHof1-3
# Summary of the method: as §1
# SpHse1 = molecular target: SpHse1
# Summary of the method: as §1
# SpLsb1 = molecular target: SpLsb1
# Summary of the method: as §1
# SpLsb4 = molecular target: SpLsb4
# Summary of the method: as §1
# SpMyo1 = molecular target: SpMyo1
# Summary of the method: as §1
# SpNbp2 = molecular target: SpNbp2
# Summary of the method: as §1
# SpPex13 = molecular target: SpPex13
# Summary of the method: as §1
# SpRvs167 = molecular target: SpRvs167
# Summary of the method: as §1
# SpSla1-D1-D2 = molecular target: SpSla1-D1-D2
# Summary of the method: as §1
# SpSla1-D3 = molecular target: SpSla1-D3
# Summary of the method: as §1
binder,measurement,setting,value
PALPSLPPPPLLNVD,SPOT peptide array binding signal intensity,CaNbp2,≤ 0
same,SPOT peptide array binding signal intensity,CaRvs167,≤ 0
same,SPOT peptide array binding signal intensity,CaRvs167-3,≤ 0
same,SPOT peptide array binding signal intensity,CaSho1,8.5
same,SPOT peptide array binding signal intensity,CaSla1-D1-D2,≤ 0
same,SPOT peptide array binding signal intensity,CaSla1-D3,≤ 0
same,SPOT peptide array binding signal intensity,ScAbp1,≤ 0
same,SPOT peptide array binding signal intensity,ScBbc1,≤ 0
same,SPOT peptide array binding signal intensity,ScBem1-D1,≤ 0
same,SPOT peptide array binding signal intensity,ScBzz1-D1,15.5
same,SPOT peptide array binding signal intensity,ScBzz1-D2,10.5
same,SPOT peptide array binding signal intensity,ScCyk3,≤ 0
same,SPOT peptide array binding signal intensity,ScFus1,≤ 0
same,SPOT peptide array binding signal intensity,ScHof1,3250
same,SPOT peptide array binding signal intensity,ScHse1,128
same,SPOT peptide array binding signal intensity,ScLsb1,≤ 0
same,SPOT peptide array binding signal intensity,ScLsb2,≤ 0
same,SPOT peptide array binding signal intensity,ScLsb3,6.5
same,SPOT peptide array binding signal intensity,ScLsb4,≤ 0
same,SPOT peptide array binding signal intensity,ScMyo3,1950
same,SPOT peptide array binding signal intensity,ScMyo5,1820
same,SPOT peptide array binding signal intensity,ScNbp2,≤ 0
same,SPOT peptide array binding signal intensity,ScPex13,≤ 0
same,SPOT peptide array binding signal intensity,ScRvs167,≤ 0
same,SPOT peptide array binding signal intensity,ScSho1,542
same,SPOT peptide array binding signal intensity,ScSla1-D1-D2,≤ 0
same,SPOT peptide array binding signal intensity,ScSla1-D3,1.25
same,SPOT peptide array binding signal intensity,SpAbp1-D1,≤ 0
same,SPOT peptide array binding signal intensity,SpBbc1,1
same,SPOT peptide array binding signal intensity,SpBzz1-D1,94
same,SPOT peptide array binding signal intensity,SpBzz1-D2,1
same,SPOT peptide array binding signal intensity,SpCyk3,≤ 0
same,SPOT peptide array binding signal intensity,SpHof1,≤ 0
same,SPOT peptide array binding signal intensity,SpHof1-2,1210
same,SPOT peptide array binding signal intensity,SpHof1-3,326
same,SPOT peptide array binding signal intensity,SpHse1,≤ 0
same,SPOT peptide array binding signal intensity,SpLsb1,≤ 0
same,SPOT peptide array binding signal intensity,SpLsb4,≤ 0
same,SPOT peptide array binding signal intensity,SpMyo1,1260
same,SPOT peptide array binding signal intensity,SpNbp2,≤ 0
same,SPOT peptide array binding signal intensity,SpPex13,≤ 0
same,SPOT peptide array binding signal intensity,SpRvs167,0.5
same,SPOT peptide array binding signal intensity,SpSla1-D1-D2,≤ 0
same,SPOT peptide array binding signal intensity,SpSla1-D3,≤ 0
